Inconclusive results are not listed. A call without a number means that no potency is given here. Active and inactive are the calls of the source. The call rests on the fitted dose curve; in most records, active means well fitted inhibition curve with a large enough effect; inconclusive means small, poorly fitted or top-dose-only effect; inactive means no such curve, though single readings can be large or run the other way.
Assay: qHTS Assay for Lipid Storage Modulators: S3 Assay against Probe and Analogs
Conditions: Drosophila S3 cells, BODIPY lipid droplet fluorescence, 18-24 h, oleic acid added to induce droplets; series mostly up to 46.1 µM
Excerpt: Storing lipids as a reservoir for energy or the anabolism of elementary metabolites is a common feature of probably all cells and is conserved from bacteria to humans. The universal cellular lipid storage organelle is the so-called lipid storage droplet (LD). Although ubiquitous, LDs share a simple structure composed of a hydrophobic core that harbors the storage lipids, which is shielded by a droplet-specific phospholipid monolayer to which proteins are attached. The current model of LD biogenesis involves an incorporation of the lipid core into the membrane leaflets of the endoplasmic reticulum (ER) followed by a subsequent budding-like maturation of a LD, which ultimately pinches off. Once released, LD volume can increase by localized lipogenesis or fusion of existing droplets. Storage lipids are re-mobilized enzymatically by lipase activity. Lipase regulation in the adipocyte is heavily studied and involves multiple components including catecholamine signaling, the LD-associated proteins Perilipin and comparative gene identification-58 (CGI-58) and at least two lipases named hormone sensitive lipase (HSL) and adipocyte triglyceride lipase (ATGL). LD regulation outside of the adipocyte is poorly understood and only few components are known. However, there is an urgent need to learn more about ectopic fat depots as mislocalized storage of lipids, for example in the liver or muscle, is an eminent health problem associated with insulin resistance or the metabolic syndrome. We developed a laser-scanning cytometer assay to enable 1,536-well screening and combined the results of the small molecules screen with an RNAi database based on lipid storage. In this assay we tested analogs of the probe against the original qHTS assay, which involved drosophila melanogaster cells (S3), to see if these small molecules could disrupt lipid storage. NIH Molecular Libraries Probe Production Centers Network [MLPCN] NIH Chemical Genomics Center [NCGC] MLPCN Grant: MH085686 Assay Submitter (PI): Mathias Beller, Max-Planck-Institut fur Biophysikalische Chemie
qHTS was performed with embryonic Drosophila S3 cells (Bloomington Drosophila Genomics Resource Center [DGRC]). We dispensed 4 uL of cells at 1.25 x 10^6 cells/mL into LoBase Aurora COC 1,536-well plates (black walled, clear bottom) with a bottle-valve solenoid-based dispenser (Aurora) to obtain 5,000 cells/well. Triacsin C (Sigma-Aldrich T-4540), an inhibitor of long-chain fatty acyl CoA synthetase that blocks synthesis of triglycerides, was used as a positive control for lipid under-storage. A total of 23 nL of compounds dissolved in DMSO at different concentrations were transferred to the assay plates using a Kalypsys pin tool equipped with a 1,536-pin array containing 10-nL slotted pins (FP1S10, 0.457-mm diameter, 50.8 mm long; V&P Scientific). The final DMSO concentration was 0.46%. One microliter of oleic acid at 400 uM (Calbiochem, #4954) was added to induce lipid droplet formation in the cells, and the plates were lidded with stainless steel rubber gasket lined lids containing pinholes. After 18-24 h incubation at 25 0C and 95% humidity, 4 uL of the BODIPY lipid dye 493/503 (1:2000, Molecular Probes) and the Cell Tracker Red CMTPX dye (Life Technologies, # 34552) were added to the wells to stain lipid droplets and enumerate cell number, respectively. Fluorescence was detected by excitation of the fluorophores with a 488-nm laser on an Acumen Explorer (TTP Lab Tech). The total intensity in channel 1 (500-530 nm) reflected lipid droplet accumulation. Cells were detected using channel 3 (575-640 nm) with 5-um width and 100-um depth filters. The ratio of the total intensity in PMT channel 1 over total intensity of channel 3 was also calculated. Percent activity was computed relative to an internal control (100% inhibited lipid droplet deposition due to the presence of 20 uM Triacsin C), which was added to 32 wells/plate.

**Q.** With `CCOc1ccc(CCNC(=O)c2cc3ccccc3n2Cc2cccc(C)n2)cc1OCC` as the compound, how does the Potency read?
**A.** The Potency was 13.2 nM (active).

**Q.** For `CCOc1ccc(CCNC(=O)c2cc3ccncc3n2Cc2cccc(C)n2)cc1OCC`, which Potency is on record?
**A.** The Potency was “inactive”.

**Q.** For `CCOc1ccc(CCNC(=O)c2ccc(Oc3ccccc3)cc2)cc1OCC`, which Potency is on record?
**A.** The Potency was “inactive”.

**Q.** With `CCOc1ccc(CCNC(=O)c2cc3cnccc3n2Cc2cccc(C)n2)cc1OCC` as the compound, how does the Potency read?
**A.** Its Potency is “inactive”.

**Q.** With `CCOc1ccc(CCNC(=O)c2cc3sccc3n2Cc2ccc(F)cc2F)cc1OCC` as the compound, how does the Potency read?
**A.** The Potency was 16.6 nM (active).

**Q.** Which Potency does the source give for `CCOc1ccc(CCNC(=O)c2cc3ccccc3n2CCN2CCOCC2)cc1OCC` here?
**A.** The Potency was “inactive”.

**Q.** For `CCOc1ccc(CCNC(=O)c2ccc(C(=O)c3ccccc3)cc2)cc1OCC`, which Potency is on record?
**A.** Its Potency is “inactive”.

**Q.** With `CCOc1ccc(CCNC(=O)c2cc3ccccc3n2Cc2ccccn2)cc1OCC` as the compound, how does the Potency read?
**A.** The Potency was 118 nM (active).

**Q.** With `CCOc1ccc(CCNC(=O)c2ccccc2)cc1OCC` as the compound, how does the Potency read?
**A.** The Potency was “inactive”.

**Q.** For `CCOc1ccc(CCNC(=O)c2cc3sccc3n2CCN(C)C)cc1OCC`, which Potency is on record?
**A.** The Potency was 2350 nM (active).

**Q.** Which Potency does the source give for `CCOc1ccc(CCNC(=O)c2cc3ccccc3n2Cc2cccc(C)c2)cc1OCC` here?
**A.** Its Potency is 3.3 nM (active).

— PubChem BioAssay AID652175 (National Center for Advancing Translational Sciences (NCATS), 2013)
